CYP2C9 act – CYP2C9 (human) activation. activation factor at 5 µM. 96,000 tested, 1.4% active. recombinant CYP2C9, luciferin-H conversion, luminescence; active compounds read high; factor 1 = untreated enzyme, 0 = blocked;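 active means activation factor of 2 or more for CYP2C9 at a 5 µM dose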;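 further: 0 = sulfaphenazole-blocked wells and 1 = vehicle-only wells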
CYP2C19 act – cytochrome P450 2C19 (human) activation | 96,000 tested, under 10 active | activation factor at 5 µM | recombinant CYP2C19, luciferin-H EGE luminescence; active compounds read high; 0 = fully inhibited enzyme, 1 = untreated enzyme | P33261 | AID 1025;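 active means activation factor of at least 2 at 5 µM in the primary screen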;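 further: 0 = wells with 2.5 mM tranylcypromine and 1 = vehicle-only wells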
Target sequence (P33261 whole entry, looked up): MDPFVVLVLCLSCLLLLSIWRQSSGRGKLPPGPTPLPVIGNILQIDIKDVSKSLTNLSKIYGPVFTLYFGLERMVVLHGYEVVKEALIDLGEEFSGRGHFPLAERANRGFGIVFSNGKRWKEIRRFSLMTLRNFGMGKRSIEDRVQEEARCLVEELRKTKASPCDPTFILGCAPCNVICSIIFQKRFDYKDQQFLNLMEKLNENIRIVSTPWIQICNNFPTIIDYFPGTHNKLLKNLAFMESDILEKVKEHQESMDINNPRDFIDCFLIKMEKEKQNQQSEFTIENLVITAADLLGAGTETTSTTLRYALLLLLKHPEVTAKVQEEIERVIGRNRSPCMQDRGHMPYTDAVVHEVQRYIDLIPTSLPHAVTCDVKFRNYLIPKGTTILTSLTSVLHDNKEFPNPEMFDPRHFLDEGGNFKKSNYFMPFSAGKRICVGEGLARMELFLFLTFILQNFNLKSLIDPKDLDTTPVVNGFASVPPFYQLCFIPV
PLAP activator – activators of human placental alkaline phosphatase. purified PLAP enzyme, luminescent substrate read-out; active compounds read high. activation fold at 20 µM. 96,000 tested, 1.2% active. AID 696; in the data active means activation fold above about 2
CYP2C19 inh – blocks human cytochrome P450 2C19; CYP2C19 Supersomes, luciferin-H EGE luminescence, 30 min; 96,000 tested, 21% active; inhibition, % at 5 µM;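 active means CYP2C19 inhibition above a set limit at 5 µM in the primary screen, cut at about 50% in these data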;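 further: plate controls were negative control wells for no effect and 2.5 mM tranylcypromine positive control for full effect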
CYP2C9 inh – inhibitors of human CYP2C9; P11712; 96,000 tested, 20% active; CYP2C9 Supersomes, luciferin-H conversion, luminescence; inhibition, % at 5 µM;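 active means blocking of liver enzyme CYP2C9 beyond about 50% at 5 µM, limit read from the data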
Active calls of the source: *. Rows were chosen to be rich in hits. Some 31% of all compounds tested hit in one or more screens of this group.

COc1ccc(NC(=O)c2ccc(COc3ccccc3OC)o2)cc1OC was read as CYP2C9 act 0.8, CYP2C19 act 0.7, PLAP activator 1, CYP2C19 inh 26 and CYP2C9 inh 20.
`Cc1ccc2c(c1)nc(NCCO)n2C` gave CYP2C9 act 0.8, CYP2C19 act 0.9, PLAP activator 1, CYP2C19 inh 9 and CYP2C9 inh 20.
Screening Cc1nc(NC(=O)c2ccco2)sc1-c1csc(Nc2ccc(Cl)cc2)n1 returned CYP2C9 act 0.7, CYP2C19 act 0.5, PLAP activator 1, CYP2C19 inh 50 and CYP2C9 inh 31.
CN(Cc1ccccc1)C(=O)c1cccc(NC(=O)c2ccco2)c1 was read as CYP2C9 act 3.1*, CYP2C19 act 0.6, PLAP activator 1, CYP2C19 inh 38 and CYP2C9 inh -212.
For Cc1cc(NC(=O)C2CCCCC2C(=O)O)no1 (stereo not drawn) the results were CYP2C9 act 1.2, CYP2C19 act 1.1, PLAP activator 1, CYP2C19 inh -14 and CYP2C9 inh -22.
COc1ccc(C)cc1NC(=O)CN(c1ccccc1F)S(C)(=O)=O was read as CYP2C9 act 0.5, CYP2C19 act 0.6, PLAP activator 1, CYP2C19 inh 36 and CYP2C9 inh 52*.
COc1ccc(CC(=O)Nc2cc(Cl)ccc2O)cc1 was read as CYP2C9 act 0.4, CYP2C19 act 0.1, PLAP activator 0.9, CYP2C19 inh 92* and CYP2C9 inh 59*.
For COc1ccc(C2C(C#N)=C(SCC(=O)Nc3ccc(C)cc3)NC3=C2C(=O)CC(C)(C)C3)cc1 (stereo not drawn) the results were CYP2C9 act 0.9, CYP2C19 act 0.9, PLAP activator 0.9, CYP2C19 inh 8 and CYP2C9 inh 8.
For CCOC(=O)c1cc2ccc(OC(=O)c3ccco3)cc2oc1=O the results were CYP2C9 act 1, CYP2C19 act 1.1, PLAP activator 0.9, CYP2C19 inh -6 and CYP2C9 inh 0.
`Cc1cccc(N/C=C/C(=C(C#N)C#N)N(C)C)c1` gave CYP2C9 act 0.1, CYP2C19 act 0.2, PLAP activator 0.8, CYP2C19 inh 76* and CYP2C9 inh 87*.
Screening Cc1c(Cl)c([N+](=O)[O-])nn1CC(=O)NC1CCCCC1 returned CYP2C9 act 0.9, CYP2C19 act 0.8, PLAP activator 1, CYP2C19 inh 21 and CYP2C9 inh 13.
For Cn1cc(S(=O)(=O)NCc2cccs2)c(=O)n(C)c1=O the results were CYP2C9 act 1.1, CYP2C19 act 1.2, PLAP activator 1, CYP2C19 inh -18 and CYP2C9 inh -13.
CN(C)S(=O)(=O)n1ccnc1 was read as CYP2C9 act 1, CYP2C19 act 1.1, PLAP activator 0.9, CYP2C19 inh -6 and CYP2C9 inh -4.
Screening CCOC(=O)c1c(CC(C)C)csc1NC(C)=O returned CYP2C9 act 0.4, CYP2C19 act 0.6, PLAP activator 1, CYP2C19 inh 44 and CYP2C9 inh 62*.
Screening Cc1ccc(Cn2cccc(NC(=O)c3ccco3)c2=O)cc1 returned CYP2C9 act 0.4, CYP2C19 act 0.3, PLAP activator 1.1, CYP2C19 inh 72* and CYP2C9 inh 60*.
For CCOC(=O)COc1ccccc1C1Nc2ccccc2C(=O)N1c1cccc(Cl)c1 (stereo not drawn) the results were CYP2C9 act 0.8, CYP2C19 act 0.4, PLAP activator 1.1, CYP2C19 inh 64* and CYP2C9 inh 17.
For Cc1ccc(NC(=O)COC(=O)c2ccc3c(c2)NC(=O)C2CCCN32)cc1C (stereo not drawn) the results were CYP2C9 act 1.1, CYP2C19 act 0.8, PLAP activator 1.6, CYP2C19 inh 18 and CYP2C9 inh -7.
`CN(C)CC(C)(C)CNS(=O)(=O)c1cccc(Cl)c1Cl` gave CYP2C9 act 0.7, CYP2C19 act 0.2, PLAP activator 1, CYP2C19 inh 77* and CYP2C9 inh 32.
`CCOC(=O)C(NC(=O)c1ccc(F)cc1)(Nc1nnc(C)s1)C(F)(F)F` (stereo not drawn) gave CYP2C9 act 1, CYP2C19 act 0.9, PLAP activator 0.9, CYP2C19 inh 14 and CYP2C9 inh -2.
`CCCn1c(=O)[nH]c(=O)c2c1nc(-c1ccc(OC(F)F)c(OC)c1)n2CCOC` gave CYP2C9 act 0.5, CYP2C19 act 0.6, PLAP activator 1.6, CYP2C19 inh 45 and CYP2C9 inh 54*.
`CCOC(=O)C1CCCCN1Cc1ccc(F)cc1` (stereo not drawn) gave CYP2C9 act 1.1, CYP2C19 act 0.3, PLAP activator 1.2, CYP2C19 inh 66* and CYP2C9 inh -9.
`COc1ccc(CN(C(=O)c2snc(C(N)=O)c2N)C(C(=O)NC(C)(C)C)c2ccco2)cc1` (stereo not drawn) gave CYP2C9 act 0.7, CYP2C19 act 0.6, PLAP activator 1.3, CYP2C19 inh 36 and CYP2C9 inh 25.
`N#Cc1c2n(c3c(=O)n(Cc4ccccc4)cnc13)CCCC2` gave CYP2C9 act 0.2, CYP2C19 act 0, PLAP activator 1.1, CYP2C19 inh 98* and CYP2C9 inh 82*.
Screening CC(NC(=O)NC1CCCCC1)C(c1cccs1)N1CCN(Cc2ccccc2)CC1 (stereo not drawn) returned CYP2C9 act 0.5, CYP2C19 act 0.6, CYP2C19 inh 39 and CYP2C9 inh 54*.
Screening C=CCC(=O)OCC(=O)Nc1ccc(Oc2ccccc2)cc1 returned CYP2C9 act 1.1, CYP2C19 act 0.9, PLAP activator 0.9, CYP2C19 inh 6 and CYP2C9 inh -6.
Screening COc1cccc(CNC(=O)c2cc3oc4ccccc4c3n2C)c1OC returned CYP2C9 act 1.4, CYP2C19 act 1.1, PLAP activator 1, CYP2C19 inh -8 and CYP2C9 inh -42.
`Cn1c(=O)n(CC(N)=O)c2ccccc21` gave CYP2C9 act 1.2, CYP2C19 act 1.1, PLAP activator 0.9, CYP2C19 inh -12 and CYP2C9 inh -23.
COc1ccc(S(=O)(=O)N2CCN(C(=O)[C@@H]3CCC(=O)N3C3OC(=O)c4ccccc43)CC2)cc1 (stereo partly drawn) was read as CYP2C9 act 0.9, CYP2C19 act 0.9, PLAP activator 1, CYP2C19 inh 5 and CYP2C9 inh 7.
O=C(C1CCN(S(=O)(=O)c2cccc3cccnc23)CC1)N1CCc2ccccc21 was read as CYP2C9 act 2.1*, CYP2C19 act 0.6, PLAP activator 1, CYP2C19 inh 43 and CYP2C9 inh -112.
Screening COc1cccc(-c2noc(-c3cccnc3)n2)c1 returned CYP2C9 act 0.8, CYP2C19 act 0.8, PLAP activator 0.9, CYP2C19 inh 24 and CYP2C9 inh 18.
Screening Cc1ccc(OCCSc2ncnc3nc[nH]c23)cc1 returned CYP2C9 act 0.5, CYP2C19 act 0.3, PLAP activator 2.4*, CYP2C19 inh 73* and CYP2C9 inh 54*.

Assay outcomes deposited in PubChem by Sanford-Burnham Center for Chemical Genomics.
